Experimental data: PubChem BioAssay (NCATS)
Values without a mark were called inactive. Calls follow the shape of the dose curve; as a rule, active = well fitted curve in the direction sought with a large enough effect; inconclusive = small, poorly fitted or top-dose-only effect, or another doubt; inactive = no such curve, though single readings can be large; an effect the other way counts as inactive or inconclusive. Inconclusive results are not listed.

tested on: Nanoluciferase (engineered Oplophorus gracilirostris luciferase); test: Primary Nanoluciferase (NLuc) qHTS assay for identification of artifact compounds. (AID 1845222); details: NLuc-conditioned medium, Nano-Glo luminescence, 5 min; series mostly up to 54.1 µM; activity, negative = inhibition: at the top concentration;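 also: NLuc secreted into diluted conditioned medium of S16 cells; 0% = DMSO and -100% = no enzyme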
Procedure, shortened: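 Using secreted nanoluciferase in S16 culture medium (0.22 um filtered, 1:55 dilution), compounds were preincubated 15 min at RT. Signal was generated with Nano-Glo reagent (1:100) over 5 min.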

Compared with COc1cc(O)cc(C)c1C(=O)OC1C(CO)OC(n2ccc(=O)[nH]c2=O)C1OC(C)=O (configuration not stated), CC1=C2C(=O)C=C(CO)C2C2OC(=O)C(CS(=O)(=O)O)C2C(OC(=O)Cc2ccc(O)cc2)C1 (configuration not stated) is lower in “activity, negative = inhibition” value: -1.52% [at 25.7 µM] for the first, -5.78% [at 25.7 µM] for the second.

Going from CC(C)C(NC(=O)c1ccc(O)cc1)C(=O)N1CCCC1C(=O)Nc1c(O)cccc1C(=O)O (configuration not stated) to COc1cc([C@@H](O[C@@H]2O[C@H](CO)[C@@H](O)[C@H](O)[C@H]2O)[C@@H]2CO[C@H](c3ccc(O)c(OC)c3)[C@H]2CO)ccc1O, the “activity, negative = inhibition” value rises from -2.86% [at 25.7 µM] to 1.9% [at 25.7 µM].

Compared with CN(C)c1ccc(C2O[C@@H](c3ccccc3)C[C@H](c3ccccc3)O2)cc1 (some centres not stated), Cc1ccc(-n2nc(C(C)(C)C)cc2NC(=O)Nc2cc(COc3cccnc3)[nH]n2)cc1 is higher in “activity, negative = inhibition” value: 1.9% for the first, 3.8% for the second.

First: C=CC(C)(O)CC/C=C(\C)COC1O[C@H](CO)[C@@H](O)[C@H](O)[C@H]1O (some centres not stated)
Second: C=C[C@H]1[C@H](O[C@@H]2O[C@H](CO)[C@@H](O)[C@H](O)[C@H]2O)OC=C(C(=O)OC)[C@H]1CCO
The “activity, negative = inhibition” value of the first is lower: -17% for the first, 2.37% for the second.

First: C=CC1(C)CC=C2C(CCC3C(C)(C(=O)O)CCCC23C)C1 (configuration not stated)
Second: C=C1CCC2C(C)(C(=O)O)CCCC2(C)C1CC/C(C)=C\CO (configuration not stated)
The “activity, negative = inhibition” value of the first is higher: 3.47% for the first, -2.1% for the second.

Compared with C[C@H]1CC(=O)C2=C(C1)C(O)C(O)[C@@]1(O)[C@H]2C(=O)c2cccc(O)c2[C@@H]1O (some centres not stated), CCNC(=O)C1CC(F)(c2ccc(CN3CCCC3)c(F)c2)C1 (configuration not stated) is higher in “activity, negative = inhibition” value: -0.242% for the first, 4% for the second.

tested on: not listed separately; test: Primary redox qHTS assay for identification of artifact compounds. (AID 1845223); details: Amplex Red/HRP redox cycling with DTT, fluorescence; series mostly up to 53.8 µM; redox activity (% of DA3003): at the top concentration;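 also: 0% = DMSO and 100% = reference compound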
Procedure, shortened: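 Amplex Red (25 uM) and HRP (250 mU/mL) in HBSS, with compounds for 15 min, then 250 uM DTT for 30 min, room temperature, dark. Fluorescence 525/598 nm read; normalized to DMSO and 10 uM DA3003; Hill fit.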

Compared with COc1ccccc1CN[C@H]1CCCN[C@H]1c1ccccc1, CN(C)c1ccc(C2O[C@@H](c3ccccc3)C[C@H](c3ccccc3)O2)cc1 (some centres not stated) is higher in “redox activity (% of DA3003)” value: -6.48% for the first, -0.42% for the second.

Compared with Nc1ccc(-n2nc(C(F)(F)F)cc2C(F)(F)F)cc1, Cc1ccc(-n2nc(C(C)(C)C)cc2NC(=O)Nc2cc(COc3cccnc3)[nH]n2)cc1 is higher in “redox activity (% of DA3003)” value: -10.6% for the first, 1.5% for the second.

Compared with C[C@]12CCC[C@](C)(C(=O)O)C1CCC13CC(CO)C(CCC12)C3 (some centres not stated), C=CC1(C)CC=C2C(CCC3C(C)(C(=O)O)CCCC23C)C1 (configuration not stated) is lower in “redox activity (% of DA3003)” value: -7.42% for the first, -10.2% for the second.

Compared with CCC(C)(C)C1CCc2c(sc(NC(=O)c3ccc(Br)cc3)c2C#N)C1 (configuration not stated), CC(C)(O)c1ccc2c(c1)C(=O)C[C@H]1[C@](C)(C(=O)O)CCC[C@]21C is lower in “redox activity (% of DA3003)” value: -4.13% for the first, -14.9% for the second.

Going from C[C@@]1(O)[C@H](O)[C@@H](CO)O[C@H]1n1cnc2c(=O)[nH]c(N)nc21 to COc1cc(/C=C/C(=O)O[C@@H]2O[C@H](CO)[C@@H](O)[C@H](O)[C@H]2O)ccc1O, the “redox activity (% of DA3003)” value falls from -3.81% to -9.44%.

First: CC(=O)/C=C/C1(O)C(C)=CC(=O)CC1(C)C (configuration not stated)
Second: CC(=O)/C=C/[C@H]1[C@](C)(O)[C@@H](O)[C@H](O)C2C(C)(C)CCC[C@@]21C (some centres not stated)
The “redox activity (% of DA3003)” value of the first is lower: -1.7% for the first, 15.8% for the second.

Going from CC(C)NC(=O)c1ccc(C#Cc2ccncc2)cn1 to CCNC(=O)C1CC(F)(c2ccc(CN3CCCC3)c(F)c2)C1 (configuration not stated), the “redox activity (% of DA3003)” value rises from -6.17% to -5.78%.

Compared with C=CC(C)(O)CC/C=C(\C)COC1O[C@H](CO)[C@@H](O)[C@H](O)[C@H]1O (some centres not stated), C=C[C@H]1[C@H](O[C@@H]2O[C@H](CO)[C@@H](O)[C@H](O)[C@H]2O)OC=C(C(=O)OC)[C@H]1CCO is higher in “redox activity (% of DA3003)” value: -17.4% for the first, -16.2% for the second.

First: C[C@H]1CC(=O)C2=C(C1)C(O)C(O)[C@@]1(O)[C@H]2C(=O)c2cccc(O)c2[C@@H]1O (some centres not stated)
Second: C=C1CCC2C(C)(C(=O)O)CCCC2(C)C1CC/C(C)=C\CO (configuration not stated)
The “redox activity (% of DA3003)” value of the first is lower: -10.6% for the first, -3.76% for the second.

First: C=C1C(O)C(OC(=O)c2ccccc2)C2C(C)(C(=O)O)CCCC2(C)C1CC/C(C)=C\CO (configuration not stated)
Second: CC1C2=CC(=O)OC2(O)CC2C1C(OC(=O)c1ccccc1)C(OC(=O)c1ccccc1)C1(O)C2(C)CCC(O)C1(C)C(=O)O (configuration not stated)
The “redox activity (% of DA3003)” value of the first is higher: 10% [at 25.6 µM] for the first, -13.1% [at 25.6 µM] for the second.

First: OC[C@H]1O[C@@H](OCc2ccccc2)[C@H](O[C@@H]2OC[C@@H](O)[C@H](O)[C@H]2O)[C@@H](O)[C@@H]1O
Second: COC(=O)c1ccccc1O[C@@H]1O[C@H](CO[C@@H]2OC[C@@H](O)[C@H](O)[C@H]2O)[C@@H](O)[C@H](O)[C@H]1O
The “redox activity (% of DA3003)” value of the first is lower: -11.4% [at 25.6 µM] for the first, 4.71% [at 25.6 µM] for the second.

First: C[C@@H]1O[C@@H](O[C@H]2[C@@H]3C=CO[C@@H](O[C@@H]4O[C@H](CO)[C@@H](O)[C@H](O)[C@H]4O)[C@@H]3[C@@]3(CO)O[C@@H]23)[C@H](O)[C@H](O)[C@H]1OC(=O)/C=C/c1ccc(O)cc1
Second: COc1cc(/C=C/C(=O)O[C@H]2[C@@H]3C=CO[C@@H](O[C@@H]4O[C@H](CO)[C@@H](O)[C@H](O)[C@H]4O)[C@@H]3[C@@]3(CO)O[C@@H]23)ccc1O
The “redox activity (% of DA3003)” value of the first is lower: -12.7% [at 25.6 µM] for the first, 2.24% [at 25.6 µM] for the second.

Going from NC1Nc2ccccc2C1(N)CC1NC(=O)C(Cc2ccccc2)NC(=O)C(Cc2ccccc2)NC1=O (configuration not stated) to CC(=O)OC12CC(C)C(OC(=O)c3ccccc3)C1/C=C(/C)C(OC(=O)c1ccccc1)CC(=O)C(C)(C)/C=C/C(C)C2=O (configuration not stated), the “redox activity (% of DA3003)” value falls from 10.6% [at 25.6 µM] to 8.01% [at 25.6 µM].

Compared with COc1cc(C(CO)C(OC2OC(CO)C(O)C(O)C2O)c2ccc(O)c(OC)c2)ccc1O (configuration not stated), COc1cc([C@@H](O[C@@H]2O[C@H](CO)[C@@H](O)[C@H](O)[C@H]2O)[C@@H]2CO[C@H](c3ccc(O)c(OC)c3)[C@H]2CO)ccc1O is higher in “redox activity (% of DA3003)” value: -6.21% [at 25.6 µM] for the first, 13.3% [at 25.6 µM] for the second.

First: COC(=O)C1=COC(O[C@@H]2O[C@H](CO)[C@@H](O)[C@H](O)[C@H]2O)[C@@H]2[C@@](C)(O)[C@@H](OC(=O)/C=C/c3ccccc3)C[C@]12O (some centres not stated)
Second: CC(=O)OC1(C)CC(O)C2(O)C=COC(OC3OC(CO)C(O)C(O)C3O)C12 (configuration not stated)
The “redox activity (% of DA3003)” value of the first is higher: -2.7% [at 25.6 µM] for the first, -17.3% [at 25.6 µM] for the second.

First: O=C(/C=C/c1ccc(O)cc1)OC[C@H]1O[C@H](O[C@@]2(CO)O[C@@H](CO)[C@H](O)[C@H]2O)[C@H](O)[C@@H](O)[C@@H]1O
Second: O=C(O[C@H]1[C@H](Oc2ccc(O)cc2CO)O[C@H](CO)[C@@H](O)[C@@H]1O)c1ccccc1
The “redox activity (% of DA3003)” value of the first is lower: -1.22% [at 25.6 µM] for the first, -0.277% [at 25.6 µM] for the second.

First: CC(=O)OC1CC2C(C)(C)C(=O)C=CC2(C)C2CC(=O)C3=C(CCC3C3=CC(O)OC3=O)C12C (configuration not stated)
Second: COc1cc(O)cc(C)c1C(=O)OC1C(CO)OC(n2ccc(=O)[nH]c2=O)C1OC(C)=O (configuration not stated)
The “redox activity (% of DA3003)” value of the first is higher: 19.9% [at 25.6 µM] for the first, -11.6% [at 25.6 µM] for the second.

First: CC1CCC2(C(=O)OC3OC(CO)C(O)C(O)C3O)CCC3(C)C(=CCC4C5(C)CCC(O)C(C)(CO)C5CCC43C)C2C1(C)O (configuration not stated)
Second: CC1=C2C(=O)C=C(CO)C2C2OC(=O)C(CS(=O)(=O)O)C2C(OC(=O)Cc2ccc(O)cc2)C1 (configuration not stated)
The “redox activity (% of DA3003)” value of the first is higher: 5.74% [at 25.6 µM] for the first, -9.54% [at 25.6 µM] for the second.

With CC(C)C(NC(=O)c1ccc(O)cc1)C(=O)N1CCCC1C(=O)Nc1c(O)cccc1C(=O)O (configuration not stated) the “redox activity (% of DA3003)” value was -0.112% [at 25.6 µM].

First: C/C=C(/C)C(=O)OC1C(OC(C)=O)C23C(O)OC4(CCC5C6(C)CCC(OC7OC(C(=O)O)C(O)C(OC8OC(CO)C(O)C(O)C8OC8OC(C)C(O)C(O)C8OC8OCC(O)C(O)C8O)C7OC7OC(CO)C(O)C(O)C7O)C(C)(C)C6CCC5(C)C4(C)CC2OC(C)=O)C3CC1(C)C (configuration not stated)
Second: CC1(C)CC[C@]2(C(=O)O[C@@H]3O[C@H](CO)[C@@H](O)[C@H](O)[C@H]3O)CC[C@]3(C)C(=CCC4[C@@]5(C)CC[C@H](O[C@@H]6O[C@H](C(=O)O)[C@@H](O[C@@H]7O[C@H](CO)[C@@H](O)[C@H](O)[C@H]7O)[C@H](O)[C@H]6O[C@@H]6O[C@H](CO)[C@@H](O)[C@H](O)[C@H]6O)C(C)(C)C5CC[C@]43C)C2C1 (some centres not stated)
The redox activity (% of DA3003) of the first is lower: 6.91% [at 11.5 µM] for the first, 12.6% [at 11.5 µM] for the second.

In the case of C=CC(C)(O)CC/C=C(\C)C(=O)O[C@@H]1[C@@H](O)[C@H](OC(C)(C=C)CC/C=C(\C)C(=O)O[C@@H]2O[C@H](CO)[C@@H](O)[C@H](O)[C@H]2O)O[C@H](CO)[C@H]1OC(=O)/C(C)=C/CCC(C)(O)C=C (some centres not stated), the redox activity (% of DA3003) is reported as -5.92% [at 11.5 µM].
